# About 410 targets per protein were measured; listed, in parts, are those with the strongest signals and a random draw of the rest.
# Assays:
# Assay in all cases: glycan array binding signal (z-score within array); higher = stronger binding
# Conditions in all cases: glycan notation: IUPAC condensed, linker removed
# [1] = biological target: Gal(b1-4)GlcNAc(b1-3)[Gal(b1-4)GlcNAc(b1-6)]Gal(b1-4)GlcNAc
# How it was run: (§1)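 Columns mapping to the same glycan were averaged after glycan names were converted to IUPAC-condensed notation. The data come from 3228 arrays in the Consortium for Functional Glycomics database, limited to those with an available protein sequence. Binding is reported as a within-array Z-score averaged across arrays of one protein sequence and across linkers.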
# [2] = biological target: Gal3S(b1-4)[Fuc(a1-3)]Glc6S
# How it was run: as §1
# [3] = biological target: GalNAc(b1-4)GlcNAc(b1-2)Man(a1-3)[GalNAc(b1-4)GlcNAc(b1-2)Man(a1-6)]Man(b1-4)GlcNAc(b1-4)GlcNAc
# How it was run: as §1
# [4] = biological target: GlcNAc(a1-4)Gal(b1-4)GlcNAc
# How it was run: as §1
# [5] = biological target: GlcNAc(b1-2)[GlcNAc(b1-4)]Man(a1-3)[GlcNAc(b1-2)Man(a1-6)]Man(b1-4)GlcNAc(b1-4)GlcNAc
# How it was run: as §1
# [6] = biological target: GlcNAc(b1-3)Gal(b1-4)GlcNAc(b1-3)Gal(b1-4)GlcNAc(b1-3)Gal(b1-4)GlcNAc(b1-3)Gal(b1-4)GlcNAc(b1-2)[GlcNAc(b1-3)Gal(b1-4)GlcNAc(b1-3)Gal(b1-4)GlcNAc(b1-3)Gal(b1-4)GlcNAc(b1-3)Gal(b1-4)GlcNAc(b1-6)]Man(a1-6)[GlcNAc(b1-3)Gal(b1-4)GlcNAc(b1-3)Gal(b1-4)GlcNAc(b1-3)Gal(b1-4)GlcNAc(b1-3)Gal(b1-4)GlcNAc(b1-2)Man(a1-3)]Man(b1-4)GlcNAc(b1-4)[Fuc(a1-6)]GlcNAc
# How it was run: as §1
# GlcNAc(b1-3)GalNAc = biological target: GlcNAc(b1-3)GalNAc
# How it was run: as §1
# [7] = biological target: GlcNAc(b1-3)[GlcNAc(b1-4)][GlcNAc(b1-6)]GlcNAc
# How it was run: as §1
# [8] = biological target: GlcNAc(b1-3)[GlcNAc(b1-6)]GalNAc
# How it was run: as §1
# Kdn(a2-3)Gal(b1-4)Glc = biological target: Kdn(a2-3)Gal(b1-4)Glc
# How it was run: as §1
# MurNAc(b1-4)GlcNAc = biological target: MurNAc(b1-4)GlcNAc
# How it was run: as §1
# [9] = biological target: Neu5Ac(a2-3)Gal(b1-3)GalNAc
# How it was run: as §1
# [10] = biological target: Neu5Ac(a2-3)Gal(b1-3)GalNAc(b1-4)[Neu5Ac(a2-3)]Gal(b1-4)Glc
# How it was run: as §1
# [11] = biological target: Neu5Ac(a2-3)Gal(b1-3)GlcNAc(b1-2)Man(a1-3)[Neu5Ac(a2-3)Gal(b1-3)GlcNAc(b1-2)Man(a1-6)]Man(b1-4)GlcNAc(b1-4)GlcNAc
# How it was run: as §1
# [12] = biological target: Neu5Ac(a2-3)Gal(b1-3)GlcNAc(b1-2)[Neu5Ac(a2-3)Gal(b1-3)GlcNAc(b1-4)]Man(a1-6)[Neu5Ac(a2-3)Gal(b1-3)GlcNAc(b1-2)Man(a1-3)]Man(b1-4)GlcNAc(b1-4)GlcNAc
# How it was run: as §1
# [13] = biological target: Neu5Ac(a2-3)Gal(b1-3)GlcNAc6S
# How it was run: as §1
# [14] = biological target: Neu5Ac(a2-3)Gal(b1-3)[Fuc(a1-4)]GlcNAc
# How it was run: as §1
# [15] = biological target: Neu5Ac(a2-3)Gal(b1-3)[Fuc(a1-4)]GlcNAc(b1-3)Gal(b1-4)[Fuc(a1-3)]GlcNAc
# How it was run: as §1
# [16] = biological target: Neu5Ac(a2-3)Gal(b1-4)GlcNAc(b1-3)Gal(b1-4)GlcNAc(b1-3)Gal(b1-4)GlcNAc(b1-2)Man(a1-3)[Neu5Ac(a2-3)Gal(b1-4)GlcNAc(b1-3)Gal(b1-4)GlcNAc(b1-3)Gal(b1-4)GlcNAc(b1-2)Man(a1-6)]GalNAc
# How it was run: as §1
# [17] = biological target: Neu5Ac(a2-3)Gal(b1-4)GlcNAc(b1-6)[Neu5Ac(a2-3)Gal(b1-3)]GalNAc
# How it was run: as §1
# [18] = biological target: Neu5Ac(a2-6)Gal(b1-4)GlcNAc(b1-2)Man
# How it was run: as §1
# [19] = biological target: Neu5Ac(a2-6)Gal(b1-4)GlcNAc(b1-2)Man(a1-3)[Neu5Ac(a2-6)Gal(b1-4)GlcNAc(b1-2)Man(a1-6)]Man(b1-4)GlcNAc(b1-4)[Fuc(a1-6)]GlcNAc
# How it was run: as §1
# [20] = biological target: Neu5Ac(a2-6)GlcNAc(b1-4)GlcNAc
# How it was run: as §1
# [21] = biological target: Neu5Ac(a2-8)Neu5Ac(a2-8)Neu5Ac
# How it was run: as §1
# [22] = biological target: Neu5Ac9Ac(a2-3)Gal(b1-3)GlcNAc
# How it was run: as §1
binder,measurement,setting,value
rCnSL-proB (Clitocybe nebularis) (protein) PTFSPIFALLAFLPFGTLASLLPQTQLVFRINPNLPGPNDVFVGYRGTNNVVGAIYERDGIKDTPMNNGADAELGPGSYITDDLFTAQIFASGSAGNNPGTTATVCKIYADGVQWRGAPKGYLPVLYFGNGQAAEQTRQTYLQGLDIPGTAIRFANLAKTPNQGPTAPRQMVVPSGGLQTLLKASCFPANHAALPQVLSYFNVRAALPPGWNIRTGPEFPNWTN,glycan array binding signal (z-score),[1],-0.283
same,glycan array binding signal (z-score),[2],0.549
same,glycan array binding signal (z-score),[3],3.38
same,glycan array binding signal (z-score),[4],-0.308
same,glycan array binding signal (z-score),[5],-0.133
same,glycan array binding signal (z-score),[6],0.742
same,glycan array binding signal (z-score),GlcNAc(b1-3)GalNAc,-0.757
same,glycan array binding signal (z-score),[7],-0.62
same,glycan array binding signal (z-score),[8],-0.668
same,glycan array binding signal (z-score),Kdn(a2-3)Gal(b1-4)Glc,-1.27
same,glycan array binding signal (z-score),MurNAc(b1-4)GlcNAc,-0.477
same,glycan array binding signal (z-score),[9],-0.437
same,glycan array binding signal (z-score),[10],-0.343
same,glycan array binding signal (z-score),[11],3.69
same,glycan array binding signal (z-score),[12],0.146
same,glycan array binding signal (z-score),[13],0.395
same,glycan array binding signal (z-score),[14],-0.555
same,glycan array binding signal (z-score),[15],0.025
same,glycan array binding signal (z-score),[16],4.43
same,glycan array binding signal (z-score),[17],-0.239
same,glycan array binding signal (z-score),[18],0.328
same,glycan array binding signal (z-score),[19],0.037
same,glycan array binding signal (z-score),[20],-0.255
same,glycan array binding signal (z-score),[21],-0.203
same,glycan array binding signal (z-score),[22],-0.873

# From the supplement of paper PMC8728848
